# Screens deposited in PubChem BioAssay by several laboratories.
# PostGolgi yeast: growth inhibition of a yeast mutant, post-Golgi transport screen | inhibition, % at 10 µM | 98,000 compounds, 0.9% hits | post-Golgi transport phenotypic cell assay;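 note: yeast cells grown in 1536-well plates; yeast grown about 18 h at 30C before absorbance read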
# CYP2C19 activ: cytochrome P450 2C19 (human) activation; recombinant CYP2C19, luciferin-H EGE luminescence; hits give high values; 0 = fully inhibited enzyme, 1 = untreated enzyme; activation factor at 5 µM; 96,000 tested, under 10 active; AID 1025;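 active = activation factor of at least 2 at 5 µM in the primary screen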;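 note: 0 = wells with 2.5 mM tranylcypromine and 1 = vehicle-only wells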
# PostGolgi ctrl: inhibits growth of the yeast control strain; inhibition, % at 10 µM; 98,000 compounds, 5% hits; efflux-deficient yeast background strain, growth absorbance A615, 16 h
# CYP2C9 act: increases human cytochrome P450 2C9 activity. P11712. recombinant CYP2C9, luciferin-H conversion, luminescence; hits give high values; factor 1 = untreated enzyme, 0 = blocked. activation factor at 5 µM. 96,000 compounds, 1.4% hits;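 active = activation factor of 2 or more for CYP2C9 at a 5 µM dose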;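 note: 0 = sulfaphenazole-blocked wells and 1 = vehicle-only wells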
# Target sequence (P11712 whole entry, looked up): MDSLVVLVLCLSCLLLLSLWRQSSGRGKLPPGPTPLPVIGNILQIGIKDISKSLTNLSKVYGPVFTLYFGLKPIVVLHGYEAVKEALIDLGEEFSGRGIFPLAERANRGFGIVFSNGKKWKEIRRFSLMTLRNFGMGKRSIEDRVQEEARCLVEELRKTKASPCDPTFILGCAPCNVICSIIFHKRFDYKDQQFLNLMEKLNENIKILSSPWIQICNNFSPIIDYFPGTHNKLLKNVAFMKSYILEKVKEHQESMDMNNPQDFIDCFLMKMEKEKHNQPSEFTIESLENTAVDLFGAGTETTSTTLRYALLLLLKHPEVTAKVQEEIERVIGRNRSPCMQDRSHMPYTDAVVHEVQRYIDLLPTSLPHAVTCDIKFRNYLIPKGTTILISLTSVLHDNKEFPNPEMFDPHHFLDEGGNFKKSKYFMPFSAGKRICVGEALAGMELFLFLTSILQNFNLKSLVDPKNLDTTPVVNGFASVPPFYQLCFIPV
# CYP2C19 inhib: blocks human cytochrome P450 2C19; CYP2C19 Supersomes, luciferin-H EGE luminescence, 30 min; inhibition, % at 5 µM; 96,000 compounds, 21% hits; AID 778; P33261;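 active = CYP2C19 inhibition above a set limit at 5 µM in the primary screen, cut at about 50% in these data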;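 note: plate controls were negative control wells for no effect and 2.5 mM tranylcypromine positive control for full effect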
# CYP2C9 inhib: blocks human cytochrome P450 2C9. P11712. CYP2C9 Supersomes, luciferin-H conversion, luminescence. inhibition, % at 5 µM. 96,000 compounds, 20% hits. AID 777;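 active = blocking of liver enzyme CYP2C9 beyond about 50% at 5 µM, limit read from the data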
# Starred values were filed as active, the others as inactive; . = not tested or not shown; ! = not active in a repeat. Sampled rows, rich in hits. Any-hit rate of the full collection: about 32%. Cut-off read from the data, not from the text of the source, unless noted: active = inhibition above about 30%; inactive = the rest.
SMILES,PostGolgi yeast,CYP2C19 activ,PostGolgi ctrl,CYP2C9 act,CYP2C19 inhib,CYP2C9 inhib
CC1(C)Cc2cccc(OCC(=O)Nc3cccnc3Cl)c2O1,0,0,-3,2.2*,98*,-116
O=C(COc1ccccc1Br)NCc1ccccn1,-6,0.3,32*,0.6,65*,37
CCn1c(SCC(=O)Nc2cc(C)on2)nnc1-c1ccco1,2,0.5,-3,0.7,53*,33
CCOC(=O)Cc1csc(SCC(=O)Nc2cccc(C#N)c2)n1,16,0.3,21,0.2,66*,80*
N#Cc1nc(COc2ccc(Cl)cc2)oc1NCc1ccc2c(c1)OCO2,-7,0.3,18,0.2,65*,84*
O=S(=O)(NC1=NCCCCCC1)c1cccs1,-6,0.8,-7,1.2,15,-22
CCOC(=O)C1CCN(c2c(NC3CCCCCCC3)c(=O)c2=O)CC1,14,0.9,-5,0.9,8,13
CCOC(=O)NCC(C)(C)CNC(=O)OCC,3,1,0,1,-1,-4
CCCN1CCC(N2CCN(c3cccc(C(F)(F)F)c3)CC2)CC1,13,1,-16,1.1,0,-8
O=C(NCc1ccc(C(F)(F)F)cc1)C1CC(c2c(Cl)cccc2Cl)=NO1 (stereo not drawn),6,0.4,11,0.7,64*,26
COc1cccc(OC)c1OCCCOc1c(OC)cccc1OC,1,0.2,8,0.9,76*,6
Cc1cc(Cl)ccc1OCC(=O)Nn1c(C)ccc1C,-11,0.1,0,0.6,94*,41
O=C(c1cccc(F)c1)N1CCc2ccccc2C1,2,0.3,10,0.9,70*,9
O=C(N/N=C/c1ccco1)c1cc(-c2ccc3ccccc3c2)n[nH]1,13,0.7,43*,0.7,29,30
COc1cc(C(=O)NC2CC3CCCC(C2)N3CC(=O)Nc2ccccc2)cc(OC)c1OC (stereo not drawn),1,0.2,8,0,81*,97*
Cc1ccc(-c2ncccc2OC(=O)C23CC4CC(CC(C4)C2)C3)cc1,-12,1.1,15,1.1,-6,-9
O=C(Nc1ccc(S(=O)(=O)NCc2ccco2)cc1)c1ccc2ccccc2n1,-1,1.1,12,0.8,-7,24
COC(=O)c1ccc(Sc2ccccc2NS(=O)(=O)c2ccc(OC)cc2)nc1,16,0.7,18,0.6,26,44
Cc1ccc2c(c1)N(CCCC(=O)NCC1COc3ccccc3O1)C(=O)CO2 (stereo not drawn),0,0.6,15,0.6,39,38
NC(=O)CSCc1c(Cl)cccc1Cl,4,1,8,1.2,0,-15
CN(C(=O)CSc1nc2ccccc2n1CCc1ccccc1)C1CCS(=O)(=O)C1 (stereo not drawn),-3,0.3,5,0.9,68*,6
Cc1sc2ncnc(SCC(=O)NC3CC3)c2c1C,1,0.8,9,0.7,24,30
COc1ccc(S(=O)(=O)N(Cc2ccccc2)Cc2nc(-c3ccccc3)no2)cc1,-4,0.1,14,0.1,87*,92*
COCCn1c(SCC#N)nnc1-c1ccc2c(c1)OCO2,-1,0.8,5,0.9,16,11
Cc1cc2oc(C(=O)NCc3ccncc3)c(C)c2cc1C,-7,0,36*,0,98*,97*
SMILES,PostGolgi yeast,CYP2C19 activ,PostGolgi ctrl,CYP2C9 act,CYP2C19 inhib,CYP2C9 inhib
C#CCNc1cc(C)nc2ncnn12,14,1.1,-3,1,-7,0
CCN1CCN(c2oc(COc3ccc(-c4ccccc4)cc3)nc2C#N)CC1,1,0.1,6,0.2,93*,81*
C[n+]1cnn2c1SCC1(COC1)C2,-10,1,8,1,0,4
CCc1nn(CC(=O)N2CCN(Cc3ccc4c(c3)OCO4)CC2)c(=O)c2cc3occc3n12,3,.,-4,.,.,.
CC1(C)Cc2nc3oc4c(=S)nc[nH]c4c3cc2CO1,3,0.8,-1,0.8,16,22
O=C1CC(N(CCc2ccccc2)C(=S)Nc2cc(Cl)ccc2Cl)C(=O)N1c1c(Cl)cccc1Cl (stereo not drawn),5,0.9,-3,0.5,8,54*
COc1ccccc1CN(Cc1nc2ccccc2c(=O)[nH]1)C(=O)Nc1cccc(C)c1,-2,0.3,20,0.4,67*,57*
COc1cc2nc(CN(C)Cc3nc4ccccc4c(=O)[nH]3)[nH]c(=O)c2cc1OC,1,1.1,4,0.7,-8,30
COc1ccc(-n2ncc3c(=O)n(CC(=O)N4CCCc5ccccc54)cnc32)cc1,2,0.7,-9,0.8,28,24
c1ccc2[nH]c(-c3ccnc4ccccc34)nc2c1,3,0.7,11,0.5,29,54*!
O=C(c1cc(-c2ccccc2Cl)on1)N1CCN(C(=O)c2ccco2)CC1,-10,0.7,9,2.2*,32,-119
CSc1ccccc1NC(=O)c1cccs1,1,0.9,6,1,8,4
O=C1CC(c2ccccc2)CC(O)=C1C=NCc1ccc(Cl)cc1 (stereo not drawn),-16,0.7,20,0.9,29,14
COCCNC(=O)c1ccccc1NC(=O)c1ccc(Cl)c(S(=O)(=O)Nc2ccc(C)cc2C)c1,-1,0.8,6,0.2,18,81*
CCOC(=O)c1[nH]c2ccc(Br)cc2c1NC(=O)CCN1CCC(C)CC1,2,0.4,14,0.8,58*,24
Cc1nc(SCC(=O)c2cccs2)c2oc3ccccc3c2n1,17,0.7,28,0.4,26,64*
Cn1nc(C(C)(C)C)cc1C(=O)Nc1nc2c(s1)C(=O)CC(C)(C)C2,-6,0.9,5,0.9,10,8
CCOC(=O)CC1C(=O)NCCN1Cc1cccc(C(F)(F)F)c1 (stereo not drawn),2,0.4,-2,1.2,55*,-20
CCOc1cccc(CNc2ccc(O)cc2)c1OCc1ccc(Cl)cc1,-14,0.6,9,0.6,41,44
Cn1cnnc1SCC(=O)c1cc2ccccc2oc1=O,7,1,9,0.8,0,15
COC(/C=C/Nc1ccc(OC)cc1)=C(C#N)C#N,0,1.1,31*,1.1,-14,-9
COc1ccc(NC(=O)c2csc(Cc3ccccc3)n2)cc1,-12,0.5,16,0.4,50*,64*
COc1cc(C(=O)N2c3ccccc3CC2C)cc(OC)c1OC (stereo not drawn),-4,0.8,2,0.8,25,23
Cc1nc2ccccc2c(=O)n1/N=C/c1ccncc1,-3,0.2,-2,0.7,76*,27
